In PubChem BioAssay AID1159580 (chemical genetic matrix, 2015):
The whole screen tested about 5,500 compounds, of which about 2,000 (36%) were called active. Not shown: some 18% with an inconclusive outcome. Cut-off read from the data, not from the text of the source: active = normalized growth mostly below about 0.91 (no sharp cut-off); inconclusive = no clear call, values can overlap the other calls; inactive = mostly above about 0.92. The list shows a part of the results.

Assay: chemical genetic growth profiling, strain panel (AID 1159580);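 note: tested at 20 µM; growth read once vehicle control cultures reached saturation at 30 °C; 1 = growth at the plate median or of vehicle wells; lower values mean less growth of the strain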
Settings: growth OD

Measured: normalized growth

Cc1ccc(S(=O)(=O)NC(=O)NN2CC3CCCC3C2)cc1 (stereo not drawn)
inactive: S. cerevisiae deletion strains, locus YJR043C, strain POL32, active compounds read low 0.991 | S. cerevisiae deletion strains, locus YJR066W, strain TOR1, active compounds read low 0.904 | S. cerevisiae deletion strains, locus YKL009W, strain mrt4, active compounds read low 1.02 | S. cerevisiae deletion strains, locus YKL068W, active compounds read low 1.01 | S. cerevisiae deletion strains, locus YKL085W, strain MDH1 (second series), active compounds read low 1.04 | S. cerevisiae deletion strains, locus YKL085W, strain MDH1, active compounds read low 1.04 | S. cerevisiae deletion strains, locus YKL160W, strain elf1, active compounds read low 0.98 | S. cerevisiae deletion strains, locus YKL190W, strain CNB1, active compounds read low 1.01 | S. cerevisiae deletion strains, locus YKR001C, strain vps1, active compounds read low 1.01 | S. cerevisiae deletion strains, locus YKR026C, strain gcn3, active compounds read low 0.978 | S. cerevisiae deletion strains, locus YKR091W, strain srl3, active compounds read low 0.974 | S. cerevisiae deletion strains, locus YLL001W, strain dnm1, active compounds read low 0.953 | S. cerevisiae deletion strains, locus YLL026W, active compounds read low 0.974 | S. cerevisiae deletion strains, locus YLL041C, strain sdh2, active compounds read low 0.982 | S. cerevisiae deletion strains, locus YLR027C, strain aat2, active compounds read low 0.976 | S. cerevisiae deletion strains, locus YLR039C, strain RIC1, active compounds read low 0.943 | S. cerevisiae deletion strains, locus YLR058C, strain SHM2, active compounds read low 1.01 | S. cerevisiae deletion strains, locus YLR102C, strain apc9, active compounds read low 1.01 | S. cerevisiae deletion strains, locus YLR113W, strain HOG1, active compounds read low 0.974 | S. cerevisiae deletion strains, locus YLR221C, strain rsa3, active compounds read low 0.976 | S. cerevisiae deletion strains, locus YLR258W, strain gsy2, active compounds read low 0.99 | S. cerevisiae deletion strains, locus YLR262C, strain YPT6 (second series), active compounds read low 0.927 | S. cerevisiae deletion strains, locus YLR262C, strain YPT6, active compounds read low 0.967 | S. cerevisiae deletion strains, locus YLR268W, strain sec22, active compounds read low 0.999 | S. cerevisiae deletion strains, locus YLR320W, strain mms22, active compounds read low 0.983 | S. cerevisiae deletion strains, locus YLR330W, strain CHS5, active compounds read low 1 | S. cerevisiae deletion strains, locus YLR342W, strain FKS1 (second series), active compounds read low 0.992 | S. cerevisiae deletion strains, locus YLR342W, strain FKS1, active compounds read low 0.996 | S. cerevisiae deletion strains, locus YLR357W, strain rsc2, active compounds read low 0.989 | S. cerevisiae deletion strains, locus YLR370C, strain arc18, active compounds read low 0.953 | S. cerevisiae deletion strains, locus YLR371W, strain rom2, active compounds read low 1.01 | S. cerevisiae deletion strains, locus YLR384C, strain iki3, active compounds read low 0.993 | S. cerevisiae deletion strains, locus YLR418C, strain cdc73, active compounds read low 1.02 | S. cerevisiae deletion strains, locus YML016C, strain PPZ1, active compounds read low 0.996 | S. cerevisiae deletion strains, locus YML032C, strain rad52, active compounds read low 1.01 | S. cerevisiae deletion strains, locus YML120C, strain ndi1, active compounds read low 1.01 | S. cerevisiae deletion strains, locus YML124C, strain tub3, active compounds read low 1.01 | S. cerevisiae deletion strains, locus YMR058W, strain fet3, active compounds read low 0.958 | S. cerevisiae deletion strains, locus YMR078C, strain ctf18, active compounds read low 1.02 | S. cerevisiae deletion strains, locus YMR125W, strain sto1, active compounds read low 0.966 | S. cerevisiae deletion strains, locus YMR129W, active compounds read low 0.97 | S. cerevisiae deletion strains, locus YMR205C, strain PFK2, active compounds read low 0.991 | S. cerevisiae deletion strains, locus YMR223W, strain ubp8, active compounds read low 1.03 | S. cerevisiae deletion strains, locus YMR231W, strain pep5, active compounds read low 0.989 | S. cerevisiae deletion strains, locus YMR263W, strain SAP30, active compounds read low 1.02 | S. cerevisiae deletion strains, locus YMR307W, strain GAS1, active compounds read low 1.04 | S. cerevisiae deletion strains, locus YNL067W, strain RPL9B, active compounds read low 1.03 | S. cerevisiae deletion strains, locus YNL071W, strain lat1, active compounds read low 0.974 | S. cerevisiae deletion strains, locus YNL153C, strain GIM3, active compounds read low 1 | S. cerevisiae deletion strains, locus YNL183C, strain NPR1, active compounds read low 0.92 | S. cerevisiae deletion strains, locus YNL209W, strain ssb2, active compounds read low 0.977 | S. cerevisiae deletion strains, locus YNL233W, strain BNI4, active compounds read low 1.01 | S. cerevisiae deletion strains, locus YNL248C, strain rpa49, active compounds read low 0.982 | S. cerevisiae deletion strains, locus YNL250W, strain rad50, active compounds read low 1.03 | S. cerevisiae deletion strains, locus YNL271C, strain bni1, active compounds read low 1.01 | S. cerevisiae deletion strains, locus YNL298W, strain CLA4, active compounds read low 1.04 | S. cerevisiae deletion strains, locus YNL307C, strain MCK1, active compounds read low 1.02 | S. cerevisiae deletion strains, locus YNL322C, strain KRE1 (second series), active compounds read low 0.978 | S. cerevisiae deletion strains, locus YNR049C, strain mso1, active compounds read low 0.961 | S. cerevisiae deletion strains, locus YNR052C, strain pop2, active compounds read low 1.01 | S. cerevisiae deletion strains, locus YOL012C, strain htz1 0.86 | S. cerevisiae deletion strains, locus YOL147C, strain pex11, active compounds read low 1.02 | S. cerevisiae deletion strains, locus YOR001W, strain rrp6, active compounds read low 0.99 | S. cerevisiae deletion strains, locus YOR061W, strain CKA2, active compounds read low 0.996 | S. cerevisiae deletion strains, locus YOR069W, strain VPS5, active compounds read low 1.01 | S. cerevisiae deletion strains, locus YOR070C, strain gyp1, active compounds read low 0.985 | S. cerevisiae deletion strains, locus YOR080W, strain dia2, active compounds read low 0.97 | S. cerevisiae deletion strains, locus YOR083W, strain WHI5, active compounds read low 0.982 | S. cerevisiae deletion strains, locus YOR106W, strain vam3, active compounds read low 0.968 | S. cerevisiae deletion strains, locus YOR136W, strain idh2, active compounds read low 1.01 | S. cerevisiae deletion strains, locus YOR144C, strain elg1, active compounds read low 1.01 | S. cerevisiae deletion strains, locus YOR184W, strain ser1, active compounds read low 1 | S. cerevisiae deletion strains, locus YOR231W, strain MKK1, active compounds read low 0.971 | S. cerevisiae deletion strains, locus YOR265W, strain rbl2, active compounds read low 0.967 | S. cerevisiae deletion strains, locus YOR270C, strain vph1, active compounds read low 1.03 | S. cerevisiae deletion strains, locus YOR290C, strain snf2, active compounds read low 0.939 | S. cerevisiae deletion strains, locus YOR316C, strain cot1, active compounds read low 1.01 | S. cerevisiae deletion strains, locus YPL051W, strain arl3, active compounds read low 0.959 | S. cerevisiae deletion strains, locus YPL078C, strain atp4, active compounds read low 0.978 | S. cerevisiae deletion strains, locus YPL106C, strain sse1, active compounds read low 1 | S. cerevisiae deletion strains, locus YPL240C, strain hsp82, active compounds read low 0.985 | S. cerevisiae deletion strains, locus YPL256C, strain CLN2, active compounds read low 0.965 | S. cerevisiae deletion strains, locus YPR119W, strain clb2, active compounds read low 1.01 | S. cerevisiae deletion strains, locus YPR141C, strain kar3, active compounds read low 1.03 | S. cerevisiae deletion strains, locus YPR163C, strain tif3, active compounds read low 1.02 | S. cerevisiae deletion strains, locus YPR167C, strain met16, active compounds read low 1.02 | S. cerevisiae deletion strains, strain wtn01, active compounds read low 1 | S. cerevisiae strains, strain wild type, active compounds read low 0.997
